PubChem BioAssay (NCATS)
Inconclusive results are not listed. Active and inactive are the calls of the source. Calls come from the whole dose curve; as a rule, active = well fitted curve in the direction sought with a large enough effect; inconclusive = small, poorly fitted or top-dose-only effect, or another doubt; inactive = no such curve, though single readings can be large; an effect the other way counts as inactive or inconclusive.

Columns and labels:
UISO = assay: qHTS assay to identify novel small-molecules to repurpose for Merkel cell carcinoma treatment (AID 1296009); settings: MCC and control cell lines, CellTiter-Glo viability, 72 h; series mostly up to 46 µM; note: nearly all actives have a fitted effect of over 60% in size; note: potency is the fitted concentration of half-maximal effect
Summary of the method: (§1)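 Cell viability, measured as CellTiter-Glo luminescence, was normalized between DMSO and no-cell wells. The cells had been exposed to 8- or 11-point compound dilutions for 72 hr at 37 degree celsius.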

WaGa = assay: as above; settings: MCC and control cell lines, CellTiter-Glo viability, 72 h; series mostly up to 46 µM
Summary of the method: as §1

C33A = assay: Primary qHTS to identify gynecologic anti-cancer compounds using libraries of approved drugs and bioactive compounds (AID 1345084); settings: Gynecologic cancer cell panel viability, ATPlite luminescence, 48 h; series mostly up to 57.5 µM; note: nearly all actives have a fitted effect of over 55% in size; note: potency is the fitted concentration of half-maximal effect
Summary of the method: (§2)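 Measured: luminescence after ATPlite addition (15 min, RT). Exposure: 48 h, 37 C, 5% CO2.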

CAOV3 = assay: as above; settings: Gynecologic cancer cell panel viability, ATPlite luminescence, 48 h; series mostly up to 57.5 µM
Summary of the method: as §2

CASKI = assay: as above; settings: Gynecologic cancer cell panel viability, ATPlite luminescence, 48 h; series mostly up to 57.5 µM
Summary of the method: as §2

Es-2 = assay: as above; settings: Gynecologic cancer cell panel viability, ATPlite luminescence, 48 h; series mostly up to 57.5 µM
Summary of the method: as §2

HeLa = assay: as above; settings: Gynecologic cancer cell panel viability, ATPlite luminescence, 48 h; series mostly up to 57.5 µM
Summary of the method: as §2

Hek293T = assay: as above; settings: Gynecologic cancer cell panel viability, ATPlite luminescence, 48 h, control line for the selectivity index; series mostly up to 57.5 µM
Summary of the method: as §2

JEG-3 = assay: as above; settings: Gynecologic cancer cell panel viability, ATPlite luminescence, 48 h; series mostly up to 57.5 µM
Summary of the method: as §2

OV90 = assay: as above; settings: Gynecologic cancer cell panel viability, ATPlite luminescence, 48 h; series mostly up to 57.5 µM
Summary of the method: as §2

PA-1 = assay: as above; settings: Gynecologic cancer cell panel viability, ATPlite luminescence, 48 h; series mostly up to 57.5 µM
Summary of the method: as §2

SKOV3 = assay: as above; settings: Gynecologic cancer cell panel viability, ATPlite luminescence, 48 h; series mostly up to 57.5 µM
Summary of the method: as §2

Tov-21-G = assay: as above; settings: Gynecologic cancer cell panel viability, ATPlite luminescence, 48 h; series mostly up to 57.5 µM
Summary of the method: as §2

Tov112D = assay: as above; settings: Gynecologic cancer cell panel viability, ATPlite luminescence, 48 h; series mostly up to 57.5 µM
Summary of the method: as §2

[1] = Drug repurposing screens with cells derived from glioblastoma tumor samples (AID 1345199); settings: GBM patient neurospheres viability, ATP luminescence, 48 h; note: nearly all actives have a fitted effect of over 40% in size
Summary of the method: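 Primary testing used CD133+ neurospheres from four GBM patients, seven concentrations, 48 h exposure and ATP-based viability; confirmation added three slower-growing patient lines.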

[2] = qHTS assay to identify inhibitors of the type 1 interferon - major histocompatibility complex class I in skeletal muscle: Counter screen cell viability and HiBit confirmation (AID 1347412); settings: iHSKM muscle cells + IFN-b, HiBiT or CellTiter-Glo, 24 h; note: nearly all actives have a fitted effect of over 60% in size; note: potency is the fitted concentration of half-maximal effect
Summary of the method: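 Human myoblast knock-in line, 4.0 ng/ml IFN-beta stimulation, 24 h compound treatment. Endpoints: HiBiT lytic luminescence (HLA-B level) and CellTiter Glo (ATP). Dosing 12 concentrations, 3-fold steps, 46 uM highest final.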
% is set by controls: 0 for no effect and ±100 for the full control effect.

O=C(O)[C@H](Cc1c[nH]c2ccccc12)N1C(=O)c2ccccc2C1=O
inactive: Potency (UISO) | Potency (WaGa)

CC1=C(CO)C(=O)O[C@@H]([C@@H](C)[C@H]2CC[C@H]3[C@@H]4C[C@H]5O[C@]56[C@@H](O)C=CC(=O)[C@]6(C)[C@@H]4CC[C@]23C)C1
active: Potency (UISO) 0.743 µM | Potency (WaGa) 0.264 µM

CC=C1NC(=O)[C@H]2CSSCCC=C[C@H](CC(=O)N[C@H](C(C)C)C(=O)N2)OC(=O)[C@H](C(C)C)NC1=O
active: Potency (UISO) 0.0166 µM | Potency (WaGa) 0.0264 µM

O=C(O)c1ccc2cc(-c3ccc(O)c(C45CC6CC(CC(C6)C4)C5)c3)ccc2c1
active: Potency (UISO) 1.18 µM | Potency (WaGa) 2.35 µM

C1=CCOCc2cc(ccc2OCCN2CCCC2)Nc2nccc(n2)-c2cccc(c2)OCC1
active: Potency (UISO) 11.8 µM | Potency (WaGa) 9.35 µM

CN(C1CCc2c(c3ccccc3n2CC(=O)O)C1)S(=O)(=O)c1ccc(F)cc1 (stereo unspecified)
inactive: Potency (UISO) | Potency (C33A) | Potency (CAOV3) | Potency (CASKI) | Potency (Es-2) | Potency (HeLa) | Potency (Hek293T) | Potency (JEG-3) | Potency (OV90) | Potency (PA-1) | Potency (SKOV3) | Potency (Tov-21-G) | Potency (Tov112D)
active: Potency (WaGa) 5.9 µM

CNC(=O)c1ccc(-c2cnc3ncc(Cc4ccc5ncccc5c4)n3n2)cc1F
inactive: Potency (UISO) | Potency (WaGa) | Potency (C33A) | Potency (CAOV3) | Potency (CASKI) | Potency (Es-2) | Potency (HeLa) | Potency (Hek293T) | Potency (JEG-3) | Potency (OV90) | Potency (PA-1) | Potency (SKOV3) | Potency (Tov-21-G) | Potency (Tov112D)

CCCCCN(CCC12CC3CC(CC(C3)C1)C2)C(=O)NCCCc1ccncc1
inactive: Potency (UISO) | Potency (WaGa) | Potency (C33A) | Potency (CAOV3) | Potency (CASKI) | Potency (Es-2) | Potency (HeLa) | Potency (Hek293T) | Potency (JEG-3) | Potency (OV90) | Potency (PA-1) | Potency (SKOV3) | Potency (Tov-21-G) | Potency (Tov112D)

O=C(O)Cn1nnc(-c2cc(N3CCC(Oc4cc(F)ccc4Br)CC3)no2)n1
inactive: Potency (UISO) | Potency (WaGa) | Potency (C33A) | Potency (CASKI) | Potency (HeLa) | Potency (Hek293T) | Potency (JEG-3) | Potency (OV90) | Potency (PA-1) | Potency (SKOV3) | Potency (Tov-21-G) | Potency (Tov112D)

COc1ccc(-c2cc3c(C)nc(N)nc3n(C3CCC(OCCO)CC3)c2=O)cn1 (stereo unspecified)
active: Potency (UISO) 0.166 µM | Potency (WaGa) 2.09 µM | Potency (CAOV3) 1 µM | Potency (CASKI) 1.41 µM | Potency (Es-2) 2.51 µM | Potency (HeLa) 7.94 µM | Potency (Hek293T) 1.41 µM | Potency (OV90) 2 µM | Potency (PA-1) 2.51 µM | Potency (SKOV3) 1.26 µM | Potency (Tov-21-G) 6.31 µM

CC(=O)SC[C@@H](C)C(=O)N1CCC[C@H]1C(=O)N[C@@H](Cc1ccccc1)C(=O)O
inactive: Potency (UISO) | Potency (WaGa) | Potency (C33A) | Potency (CASKI) | Potency (Es-2) | Potency (HeLa) | Potency (Hek293T) | Potency (JEG-3) | Potency (OV90) | Potency (PA-1) | Potency (Tov-21-G) | Potency (Tov112D) | activity, negative = cell killing ([1]; at 45.9 µM (top of the series), tumour line B) -6.65% | activity, negative = cell killing ([1]; at 45.9 µM (top of the series), tumour line D) 2.25% | activity, negative = cell killing ([1]; at 46.1 µM (top of the series), tumour line C) -6.2%

COc1cccc2c(NCc3ccccc3)nc(-n3c(N)nc4ccccc43)nc12
active: Potency (UISO) 6.62 µM | Potency (WaGa) 9.35 µM | Potency (C33A) 28.2 µM | Potency (CASKI) 25.1 µM | Potency (HeLa) 25.1 µM | Potency (OV90) 25.1 µM | Potency ([2]; HiBiT) 12.5 µM | Potency ([2]; Viability) 17.6 µM

C#Cc1cccc(Nc2ncnc3cc(OC)c(OCCCCCCC(=O)NO)cc23)c1
inactive: activity change, negative = inhibition ([2]; Viability, at 45.9 µM (top of the series)) -17%
active: Potency (UISO) 2.09 µM | Potency (WaGa) 0.105 µM | Potency (C33A) 3.55 µM | Potency (CAOV3) 7.94 µM | Potency (CASKI) 6.31 µM | Potency (Es-2) 10 µM | Potency (HeLa) 6.31 µM | Potency (JEG-3) 10 µM | Potency (OV90) 5.62 µM | Potency (PA-1) 5.01 µM | Potency (SKOV3) 8.91 µM | Potency (Tov-21-G) 10 µM | Potency (Tov112D) 7.08 µM | Potency ([2]; HiBiT) 2.49 µM

CC(C)Nc1cc(C(F)(F)F)cc2nc(NC(=O)c3cccnc3)nn12
inactive: Potency (UISO) | Potency (WaGa) | Potency (C33A) | Potency (CAOV3) | Potency (CASKI) | Potency (Es-2) | Potency (HeLa) | Potency (Hek293T) | Potency (JEG-3) | Potency (OV90) | Potency (SKOV3) | Potency (Tov-21-G)

CCn1cc(-c2ccnc3[nH]c(-c4cccc(CN(C)C)c4)cc23)c(-c2ccc(NC(=O)N(C)C)cc2)n1
inactive: Potency (C33A) | Potency (Hek293T)
active: Potency (UISO) 13.2 µM | Potency (WaGa) 0.0469 µM

CCCn1c(=O)c2[nH]c(-c3cnn(Cc4cccc(C(F)(F)F)c4)c3)nc2n(CC)c1=O
inactive: Potency (UISO) | Potency (WaGa) | Potency (C33A) | Potency (CASKI) | Potency (Es-2) | Potency (HeLa) | Potency (Hek293T) | Potency (JEG-3) | Potency (OV90) | Potency (PA-1) | Potency (SKOV3) | Potency (Tov-21-G) | Potency (Tov112D)

CCc1cc2c(cc1N1CCC(N3CCOCC3)CC1)C(C)(C)c1[nH]c3cc(C#N)ccc3c1C2=O
inactive: Potency (UISO) | Potency (WaGa) | Potency (C33A) | Potency (CASKI) | Potency (Es-2) | Potency (HeLa) | Potency (Hek293T) | Potency (JEG-3) | Potency (OV90) | Potency (PA-1) | Potency (Tov-21-G) | Potency (Tov112D)

CNC(=O)c1c(F)cccc1Nc1nc(Nc2cc3c(cc2OC)CCN3C(=O)CN(C)C)nc2[nH]ccc12
active: Potency (UISO) 5.9 µM | Potency (WaGa) 18.7 µM | Potency ([2]; Viability) 24.9 µM
inactive: Potency (C33A) | Potency (CASKI) | Potency (Es-2) | Potency (HeLa) | Potency (Hek293T) | Potency (JEG-3) | Potency (OV90) | Potency (Tov-21-G) | Potency (Tov112D)
